# Data as given in a collection of fitness landscapes (doi:10.1016/j.celrep.2020.107928).
# The full ranking holds about 81,000 sequences; the median of “one-hybrid fitness for binding NBS DNA” is about -0.1, and the highest 2% start at about 0.36. For the sample, the highest values were picked, then their nearest neighbours and some sequences at random.
# B1: Caulobacter ParB omega fusion; a variant is named by its letters at X, in order, B8GW30 (parent)
# chain: MESVVVGEPGMSEGRRGLGRGLSALLGEVDAAPAQAPGEQLGGSREAPIEILQRNPDQPRRTFREEDLEDLSNSIREKGVLQPILVRPSPDTAGEYQIVAGERAWRAAQRAGLKTVPIMVRELDDLAVLEIGIIENVQRADLNVLEEALSYKVLMEKFERTQENIAQTIGKSXSHVANXMRLLXLPDEVQSYLVSGELTAXHARAIAAAADPVALAKQIIEGGLSVRETEALARKAPNLSAGKSKGGRPPRVKDTDTQALESDLSSVLGLDVSIDHRGSTGTLTITYATLEQLDDLCNRLTRGI
# Variants of: B1
# Experiment: one-hybrid fitness for binding NBS DNA (the Noc-binding site; scaled: cognate 1, non-cognate 0); higher = stronger binding
# Conditions: with NBS DNA site
# How it was run: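 Fitness is the rescaled log change in variant-to-wild-type read ratio, measured by Illumina sequencing of plasmids before and after bacterial one-hybrid selection. The scale puts cognate at 1 and non-cognate at 0. Selection of Caulobacter ParB libraries, four specificity codons randomised, took place in E. coli USO with a HIS3 reporter, site 19 bp from the promoter, over 48 hours at 37°C on M9-minus-histidine with 0.1 mM IPTG and 5 mM 3-AT.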
row,Variant,one-hybrid fitness for binding NBS DNA
1,PYTI,≤ 0.2
2,TEKH,≤ 0.2
3,AHRE,≤ 0.2
4,QKNR,0.747
5,QKNF,≤ 0.2
6,QKDF,≤ 0.2
7,QKNC,0.201
8,QKDR,0.425
9,SPCS,≤ 0.2
10,VPAP,≤ 0.2
11,YAMK,≤ 0.2
12,GQTK,≤ 0.2
13,INGE,≤ 0.2
14,QVQN,≤ 0.2
15,QVNR,0.465
16,QVNS,0.377
17,QVNN,≤ 0.2
18,QVQS,≤ 0.2
19,QVRD,≤ 0.2
20,QVQR,0.368
21,QVDR,≤ 0.2
22,QVDS,≤ 0.2
23,QVYS,0.202
24,QVRS,0.482
25,QVND,≤ 0.2

row,Variant,one-hybrid fitness for binding NBS DNA
1,SVQD,≤ 0.2
2,CSRY,≤ 0.2
3,EQAR,≤ 0.2
4,RYPY,≤ 0.2
5,WMPP,≤ 0.2
6,AHEF,≤ 0.2
7,GQCW,≤ 0.2
8,EIHG,≤ 0.2
9,GPST,≤ 0.2
10,VMSA,≤ 0.2
11,LYRR,≤ 0.2
12,GDTA,≤ 0.2
13,QVRR,0.77
14,QVSD,≤ 0.2
15,QVGD,≤ 0.2
16,QVGP,≤ 0.2
17,QVLR,0.305
18,QVAR,0.384
19,QVYR,0.306
20,QVGR,0.426
21,QVAH,≤ 0.2
22,QVFR,0.302
23,QVSN,≤ 0.2
24,QVSR,0.38
25,GHLS,≤ 0.2

row,Variant,one-hybrid fitness for binding NBS DNA
1,CPPV,≤ 0.2
2,SSGL,≤ 0.2
3,QAQG,≤ 0.2
4,VSSH,≤ 0.2
5,ELVL,≤ 0.2
6,DGRA,≤ 0.2
7,PHAM,≤ 0.2
8,TTRG,≤ 0.2
9,QVHN,≤ 0.2
10,QVVR,0.285
11,QVHR,0.436
12,QVHD,≤ 0.2
13,QVKG,≤ 0.2
14,QVKR,0.786
15,SFPV,≤ 0.2
16,PNKV,≤ 0.2
17,CGYT,≤ 0.2
18,FDPN,≤ 0.2
19,SLHW,≤ 0.2
20,LRRR,0.483
21,LRKR,0.452
22,LRYR,≤ 0.2
23,LRVR,0.207
24,LRDR,≤ 0.2
25,LCKR,0.207

row,Variant,one-hybrid fitness for binding NBS DNA
1,LRGN,≤ 0.2
2,TTRD,≤ 0.2
3,YFPL,≤ 0.2
4,PYKL,≤ 0.2
5,RPSS,≤ 0.2
6,RLSS,0.411
7,RKSP,≤ 0.2
8,RFSS,0.231
9,RHSP,≤ 0.2
10,RHSS,0.438
11,RHSN,≤ 0.2
12,RKSN,≤ 0.2
13,RLSN,≤ 0.2
14,RCSS,0.522
15,RLSD,≤ 0.2
16,RKSS,0.544
17,TAMR,≤ 0.2
18,PIWS,≤ 0.2
19,TISQ,≤ 0.2
20,GDNM,≤ 0.2
21,KDTE,≤ 0.2
22,EWSR,≤ 0.2
23,APCT,≤ 0.2
24,RMSS,0.439
25,RASH,≤ 0.2

row,Variant,one-hybrid fitness for binding NBS DNA
1,RMSH,≤ 0.2
2,RMSD,≤ 0.2
3,RSSP,≤ 0.2
4,RASS,0.421
5,RSSD,≤ 0.2
6,RASN,≤ 0.2
7,RSSS,0.437
8,LPKA,≤ 0.2
9,QSPH,≤ 0.2
10,HLSL,≤ 0.2
11,NDNR,≤ 0.2
12,NAKL,≤ 0.2
13,QILN,≤ 0.2
14,TTWI,≤ 0.2
15,SQRH,≤ 0.2
16,QECR,≤ 0.2
17,QPCR,≤ 0.2
18,QKCM,≤ 0.2
19,QACS,0.272
20,QCCR,0.599
21,QKCD,≤ 0.2
22,QMCY,0.212
23,QACR,0.447
24,QMCM,≤ 0.2
25,QMCR,0.509

row,Variant,one-hybrid fitness for binding NBS DNA
1,QACH,≤ 0.2
2,QKCR,0.519
3,SHHD,≤ 0.2
4,AWRT,≤ 0.2
5,FPKF,≤ 0.2
6,NPPH,≤ 0.2
7,KTTD,≤ 0.2
8,EIVG,≤ 0.2
9,PQLT,≤ 0.2
10,LLMK,≤ 0.2
11,QHCN,≤ 0.2
12,QICG,≤ 0.2
13,QHCS,0.279
14,QHCR,0.473
15,QTCG,≤ 0.2
16,QICR,0.377
17,QSCN,≤ 0.2
18,QSCR,0.493
19,QSCD,≤ 0.2
20,QTCR,0.679
21,QTCF,≤ 0.2
22,QICS,0.216
23,SPDS,≤ 0.2
24,SFYS,≤ 0.2
25,PAKH,≤ 0.2

row,Variant,one-hybrid fitness for binding NBS DNA
1,GLKV,≤ 0.2
2,DMTR,≤ 0.2
3,PHDI,≤ 0.2
4,QSYR,0.458
5,QSYD,≤ 0.2
6,QGRR,0.33
7,QWYR,0.201
8,QSRR,1
9,QGYR,≤ 0.2
10,QCYR,0.606
11,QDRR,0.275
12,HTCT,≤ 0.2
13,HKQR,≤ 0.2
14,IERR,≤ 0.2
15,GCNT,≤ 0.2
16,VMRG,≤ 0.2
17,EMRQ,≤ 0.2
18,IITW,≤ 0.2
19,YLQI,≤ 0.2
20,KRMT,0.539
21,KSMR,≤ 0.2
22,KCMT,≤ 0.2
23,KRMD,≤ 0.2
24,DRMT,≤ 0.2
25,KRMN,≤ 0.2

row,Variant,one-hybrid fitness for binding NBS DNA
1,KRMR,0.51
2,KRMS,0.396
3,KCMR,≤ 0.2
4,TALF,≤ 0.2
5,RTDT,0.284
6,RIDT,≤ 0.2
7,RINP,≤ 0.2
8,RINT,0.554
9,RSNT,0.503
10,RANT,0.496
11,RANP,≤ 0.2
12,RTNT,0.636
13,RADT,≤ 0.2
14,RTNN,≤ 0.2
15,RSDT,≤ 0.2
16,RSNN,≤ 0.2
17,WWTD,≤ 0.2
18,LSRK,≤ 0.2
19,SSTW,≤ 0.2
20,ASEC,≤ 0.2
